BoNT-F LC inh = inhibitors of Botulinum neurotoxin F light chain protease; inhibition, % at 10 µM; Multiplex microsphere protease cleavage assay, flow cytometry; 360,000 compounds, 0.22% hits; AID 588497; in the data active = inhibition above about 35%, passing the limit was not always enough; inconclusive = no clear call, values can overlap the other calls; also: plate controls were buffer without enzyme for full effect and enzyme alone for no effect
Bead autofluor = counter-screen for toxin protease inhibitors: compound fluorescence; compound autofluorescence counterscreen, microsphere flow cytometry; active compounds read high; fluorescence intensity (test concentration not listed); 360,000 compounds, 3.1% hits; AID 624483; in the data active = fluorescence intensity above about 16000; inconclusive = no clear call, values can overlap the other calls
Anthrax LF inh2 = anthrax lethal factor protease inhibition; P15917; multiplex microsphere protease cleavage assay, LF; inhibition, % at 10 µM; 360,000 compounds, 0.12% hits; AID 588501; also: plate controls were buffer without enzyme for full effect and enzyme alone for no effect
BoNT A protease = inhibitors of Botulinum neurotoxin A light chain protease; multiplex microsphere protease substrate cleavage, flow cytometry; 360,000 compounds, 0.17% hits; inhibition, % at 10 µM; AID 588499; also: plate controls were buffer without enzyme for full effect and enzyme alone for no effect
SSB-PriA inh = blocks PriA binding to SSB C-terminal tail. AlphaScreen SSBct-PriA binding, biotinylated peptide. inhibition, % at 33 µM. 430,000 compounds, 0.6% hits; in the data active = inhibition mostly above about 37%, no sharp cut-off; inactive = mostly below about 20%;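 also: plate controls were negative control peptide for no effect and reference peptide for full effect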
Active calls of the source: *; i = inactive; u = inconclusive; x = no result shown; ! = repeats disagree. Sampled rows, rich in hits. Any-hit rate of the full collection: about 3.1%. Rule as the data show it, unless noted: active = inhibition above about 30%; inconclusive = no clear call, values can overlap the other calls; inactive = below that.

SMILES	BoNT-F LC inh	Bead autofluor	Anthrax LF inh2	BoNT A protease	SSB-PriA inh
Cc1ccc(NC(=O)C(=O)NC(C)C)cc1F	x	x	x	x	-5
Cc1ccc(/C=c2/sc3nnc(-c4ccccc4Cl)n3c2=O)o1	-2	16190*	-3	0	x
COc1ccc(-c2sc(Nc3ccccc3)n[n+]2-c2ccc(F)cc2)c(C)c1C	-14	3517	-5	0	42*
CN1CCc2nc3sc(C#N)c(N)c3c(-c3cccs3)c2C1	-12	19864*	-1	15	16
COC(=O)Nc1ccc(OC)c(OC)c1	-1	10028	2	0	-4
Cc1ccc(OCc2ccc(-c3nc(C#N)c(N4CCCCC4)o3)o2)cc1	x	x	x	x	82*
c1ccc(-c2ccc(-c3ccccn3)nn2)nc1	x	x	x	x	106*
O=C(CSc1nnc(-c2ccncc2)n1CC1CCCO1)Nc1cccc(O)c1 (stereo unspecified)	3	22751*	-4	1	-7
CSC1CC2CCC(C1)N2C(=O)c1ccc2nsnc2c1 (stereo unspecified)	x	x	x	x	-12
COc1ccc(S(=O)(=O)N2CCC(C(=O)N3CCN(c4ccccc4)CC3)CC2)cc1	x	x	x	x	-6
c1ccc(COc2cccc(C3N(c4ccccc4)CCN3c3ccccc3)c2)cc1	x	x	x	x	-13
COc1ccc(OP(=O)(Nc2ccccc2)Nc2ccccc2)cc1	14	17088*	-13	16	-10
Cc1ccc(-n2ncc3c(C)nnc(SCc4ccccn4)c32)cc1C	x	x	x	x	9
FC(F)(F)c1cc(-c2ccco2)nc(N2CCN(Cc3ccccc3)CC2)n1	-9	21755*	-4	-6	-1
CCCCCn1c(NS(=O)(=O)c2ccc(F)cc2)c(S(=O)(=O)c2ccc(C)cc2)c2nc3ccccc3nc21	x	x	x	x	47
NCc1ccnc(-c2ccccn2)n1	x	x	x	x	126*
COc1cccc2cc(C(=O)NCCc3csc(-n4cccn4)n3)oc12	x	x	x	x	-5
COc1ccc(OC)c2sc(N3CCN(C(=O)CS(=O)(=O)c4ccc(Cl)cc4)CC3)nc12	x	x	x	x	12
Cc1ccsc1C(=O)OCc1nc2ccccc2c(=O)[nH]1	10	19317*	-3	9	-8
O=C(Cn1ncccc1=O)N1CCC[C@H](Cc2nc(C3CC3)no2)C1	x	x	x	x	-10
Cn1nc(CNS(C)(=O)=O)cc1C1CC1	x	x	x	x	-6
CCN(CC)CCOC(=O)c1ccc(NC(=O)CCCN2C(=O)/C(=C\c3cccs3)SC2=S)cc1	0	7423	12	14	42*
CSc1ccccc1C(=O)NCCCOC(C)C	1	21738*	0	4	-21
O=C(NCCOCC(F)(F)C(F)F)c1cc(F)c(F)cc1Cl	0	20634*	-3	-2	-12
COc1ccc(OC)c(-c2cc(C(=O)NCC3CCN(S(C)(=O)=O)CC3)n(C)n2)c1	x	x	x	x	-9
SMILES	BoNT-F LC inh	Bead autofluor	Anthrax LF inh2	BoNT A protease	SSB-PriA inh
c1nc(N2CCOCC2)c2c3c(sc2n1)CCCC3	-2	23015*	-1	0	-19
Cc1cc(OC2CCN(C(=O)c3ccc(Cl)s3)CC2)cc(=O)n1C	x	x	x	x	-12
CCCCN(CCCC)CCNC(=O)CNC(=O)c1cccs1	3	21124*	-10	4	-7
O=C(Nc1nnc(-c2ccccc2Cl)o1)c1ccc(S(=O)(=O)N2CCc3ccccc3C2)cc1	x	x	x	x	-12
CC1(C)N=C(N)NC(Nc2ccc(Br)cc2)=N1	-3	23628*	-2	-2	-5
Cc1ccc(C2=NN(S(C)(=O)=O)C(c3ccc4c(c3)OCO4)C2)cc1 (stereo unspecified)	3	8387	3	2	-5
Cn1c(NCc2ccco2)nc2ccccc21	12	17845*	-3	u	-13
CCOC(=O)C1CCCN(C(=O)N2CCOCC2)C1 (stereo unspecified)	-1	19919*	-2	u	-9
O=C1/C(=C\c2ccc(-c3ccccc3Cl)o2)SC(=S)N1CC1CCCO1 (stereo unspecified)	-46	4106	59*	189*	-2
CCOc1ncccc1C(=O)OCC(=O)Nc1nnc(-c2ccccc2)o1	-9	5627	-3	-1	3
CN(C(=O)CN1CCC(NC(=O)C2CCCCC2)CC1)C1CCCCC1	-4	23953*	-3	-2	-18
